From PubChem BioAssay (NCATS) come the findings set out here.

Where “and” joins values, the source holds several entries; their conditions need not be identical. Equal values may be shown once. Values without a mark were called inactive. Results filed as inconclusive are left out. Calls of active or inactive are those of the source. Unless noted, calls come from the whole dose curve; as a rule, active = well fitted curve in the direction sought with a large enough effect; inconclusive = small, poorly fitted or top-dose-only effect, or another doubt; inactive = no such curve, though single readings can be large; an effect the other way counts as inactive or inconclusive.

A short description of test [1]: qHTS assay for small molecule agonists of the antioxidant response element (ARE) signaling pathway (AID 651741; active = well fitted activation curve with a large enough effect in the signal ratio; the % refers to the signal ratio; note: potency is the fitted concentration of half-maximal effect; for activation: % of control where 0% means no effect). In short, it runs like this: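 HepG2 ARE-bla reporter cells, 2,000/well; 5 h settle at 37 C/5% CO2; compound pin transfer (23 nL, DMSO); 16 h at 37 C; LiveBLAzer B/G FRET substrate, 2 h RT; fluorescence intensity read.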
A general note: In qHTS, concentration-response curves come from the screen itself.

The nature of test [2]: qHTS assay for small molecule activators of the p53 signaling pathway (AID 651743; active = well fitted activation curve with a large enough effect in the signal ratio, not every such curve was filed as active; the % refers to the signal ratio; note: series mostly up to about 92 µM; % of control where 0% means no effect). To be noted: HCT-116 p53RE-bla, beta-lactamase FRET ratio, 16 h; activation: active compounds read high. In short, it runs like this:
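Reporter: beta-lactamase driven by p53 response elements, stably integrated in HCT-116 cells. Cells seeded at 4,000/well, 5 h preincubation, compound (DMSO) 16 h at 37 C; B/G FRET substrate 2 h RT; fluorescence intensity read.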

Test [3] can be described thus: qHTS assay for environmental chemicals that activate the Aryl hydrocarbon Receptor (AhR) signaling pathway (AID 651777). For activation: % of control where 0% means no effect. Note: nearly all actives have a fitted effect of over 15% in size. Note: potency is the fitted concentration of half-maximal effect. The following applies: 1A2-DRE human hepatoma cells, luciferase, 24 h; activation: active compounds read high. Put shortly: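 Human hepatoma 1A2-DRE cells stably carrying a DRE/CYP1A2 promoter–luciferase reporter, 1,200 cells/well, exposed to compound 24 hr at 37 C. Luciferase read by One-Glo luminescence after 30 min at room temperature; increased signal marks AhR activation.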

In test [4] the target is Peroxisome proliferator-activated receptor alpha (Homo sapiens) (UniProt Q07869). The test can be described thus: qHTS assay for small molecule agonists of the peroxisome proliferator-activated receptor alpha (PPARalpha) signaling pathway (AID 651778). Note: % of control where 0% means no effect. To be noted: PathHunter PPARalpha complementation, chemiluminescence, 6 h; max response: active compounds read high. Put shortly: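 Enzyme-fragment complementation assay in which ligand-bound PPARalpha translocates and forms an active enzyme that generates chemiluminescence. Cells were plated overnight, exposed to compound for 6 hr at 37 C, and then given detection reagent for 60 min at room temperature.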

Test [5] is described as follows: qHTS assay for small molecule activators of the nuclear factor-kappa B (NF-kB) signaling pathway (AID 651749; active = well fitted activation curve with a large enough effect in the signal ratio; the % refers to the signal ratio; note: series mostly up to about 77 µM; % of control where 0% means no effect). The following applies: NF-kB-bla ME-180 cells, beta-lactamase FRET ratio, 16 h; active compounds read high. In short, it runs like this:
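NF-kB-bla ME-180 cells, 2,000/well; 23 nL compound or DMSO pinned; 16 hr, 37C/5% CO2; beta-lactamase FRET read-out.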

The target in test [6] is Tumor necrosis factor (Homo sapiens) (UniProt P01375). The test can be described thus: qHTS assay to identify small molecules that stimulate Tumor Necrosis Factor-alpha (TNF-alpha) secretion (AID 651757; active = well fitted curve in the direction sought with a large enough effect in the signal ratio; the % refers to the signal ratio; note: 0% is about no effect). Put shortly:
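Using 3000 THP-1 cells per well, compounds and controls were applied for 17 hrs at 37 C. Detection followed with two labeled anti-TNF-alpha antibodies (cryptate donor, XL665 acceptor) for 3 hr at room temperature, measured by TR-FRET.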

Test [7] in a line: qHTS assay to identify small molecules that stimulate interleukin-8 (IL-8) secretion (AID 651758; active = well fitted activation curve with a large enough effect in the signal ratio; the % refers to the signal ratio; note: 0% is about no effect). Put shortly:
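Compounds are added to THP-1 cells (2000 per well) and left 16 hrs at 37 C. A labeled anti-IL-8 antibody pair is then added, and IL-8 secretion is measured by time-resolved FRET after 1-3 hrs at room temperature.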

Test [8] addresses Nuclear receptor ROR-gamma (Homo sapiens) (UniProt P51449). As to the kind of experiment: qHTS assay for small molecule antagonists of the retinoid-related orphan receptor gamma (ROR-gamma) signaling pathway (AID 651802). Note: nearly all actives have a fitted effect of over 60% in size. Note: potency is the fitted concentration of half-maximal effect. In short, it runs like this: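 Doxycycline-induced reporter activity in engineered CHO cells (TET-inducible ROR, RORE-LUC) was measured by luminescence after 16hr compound exposure at 37C.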

Test [9] is described as follows: HTS Assay for Allosteric Antagonists of the Human D2 Dopamine Receptor: Hit Validation in HTRF (AID 624455).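 Note: stable D1 dopamine receptor cell line scored for blocking the D1 response; potency is the fitted concentration of half-maximal effect.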 Put shortly: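 Validation of hits used D1 receptor stably expressed in cells with HTRF detection of response inhibition; origin screen measured calcium flux following EC80 dopamine in a force-coupled, inducible Hek293 Trex D2 cell line.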
In general terms: Time-resolved FRET reads energy transfer from a long-lived donor to a nearby acceptor.

Nuclear receptor ROR-gamma (Homo sapiens), sequence (P51449 whole entry, looked up): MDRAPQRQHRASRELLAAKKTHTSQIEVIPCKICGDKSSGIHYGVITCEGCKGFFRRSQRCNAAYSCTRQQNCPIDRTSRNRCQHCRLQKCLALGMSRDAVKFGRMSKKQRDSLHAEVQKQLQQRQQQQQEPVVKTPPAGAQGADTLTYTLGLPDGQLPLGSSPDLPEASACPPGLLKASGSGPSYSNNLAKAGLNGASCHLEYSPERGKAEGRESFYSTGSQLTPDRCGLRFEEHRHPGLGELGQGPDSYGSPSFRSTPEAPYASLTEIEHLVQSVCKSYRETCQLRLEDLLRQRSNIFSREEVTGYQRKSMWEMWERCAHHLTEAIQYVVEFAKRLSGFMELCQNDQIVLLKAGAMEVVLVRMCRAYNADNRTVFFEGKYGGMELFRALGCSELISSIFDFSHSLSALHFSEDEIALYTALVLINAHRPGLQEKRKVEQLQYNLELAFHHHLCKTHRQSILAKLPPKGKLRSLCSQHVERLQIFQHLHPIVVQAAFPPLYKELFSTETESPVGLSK
Peroxisome proliferator-activated receptor alpha (Homo sapiens), sequence (Q07869 whole entry, looked up, the tested form may be a part): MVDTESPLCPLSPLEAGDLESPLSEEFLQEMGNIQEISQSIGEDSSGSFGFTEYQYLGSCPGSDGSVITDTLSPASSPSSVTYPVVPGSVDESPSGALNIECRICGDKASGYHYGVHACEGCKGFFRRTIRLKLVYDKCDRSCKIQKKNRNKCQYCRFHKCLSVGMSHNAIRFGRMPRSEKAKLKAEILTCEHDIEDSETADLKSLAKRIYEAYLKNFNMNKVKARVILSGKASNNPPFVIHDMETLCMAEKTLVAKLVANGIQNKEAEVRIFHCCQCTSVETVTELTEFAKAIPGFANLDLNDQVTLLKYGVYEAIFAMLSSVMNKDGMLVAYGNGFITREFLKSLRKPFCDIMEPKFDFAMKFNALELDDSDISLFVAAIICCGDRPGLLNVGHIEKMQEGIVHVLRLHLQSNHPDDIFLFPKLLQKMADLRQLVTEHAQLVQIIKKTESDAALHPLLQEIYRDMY
Tumor necrosis factor (Homo sapiens), sequence (P01375 whole entry, looked up): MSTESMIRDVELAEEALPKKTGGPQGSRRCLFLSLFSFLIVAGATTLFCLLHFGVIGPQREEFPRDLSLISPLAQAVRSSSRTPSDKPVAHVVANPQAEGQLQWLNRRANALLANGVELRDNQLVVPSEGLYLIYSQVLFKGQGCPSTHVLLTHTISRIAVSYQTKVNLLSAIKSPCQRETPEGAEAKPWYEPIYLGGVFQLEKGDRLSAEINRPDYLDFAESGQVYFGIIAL

As for `NC(N)=NC(=O)c1nc(Cl)c(N)nc1N`, the Potency in test [1] was 42.2 µM (active).
With `CCNc1nc(Cl)nc(NCC)n1`, the Potency entry in test [1] is “inactive”. The values for the activation in test [2] and in test [3] were 1.85% and -1.55%, respectively. Besides, the max response in test [4] is -1.73%.
In the case of `CNC(=O)Oc1cccc2ccccc12`, the Potency was 33.5 µM (active) and 17.2 µM (active) in test [1]; 39.8 µM (active) and 35.5 µM (active) in test [3]. Further, the activation in test [2] was 1.34%; in test [5], 0.189% and -3.62%. Further, the Potency entry in test [6], in test [7] and in test [8] was “inactive” each time. For the same molecule, the max response in [4] was -0.498% and -1.3%.
Take `N#Cc1nn(-c2c(Cl)cc(C(F)(F)F)cc2Cl)c(N)c1S(=O)C(F)(F)F` (centres undefined): in test [1], the Potency was 61.1 µM (active). The activation in [3] is 2.36%. The max response in [4] was -0.478%.
Consider `C[C@@H]1C[C@@H]([C@H](O)CC2CC(=O)NC(=O)C2)C(=O)[C@@H](C)C1`, for which the activation in [2] was 3.69% and -1.29% and 0.673%; in [5], 5.34%. Moreover, the Potency entry in test [6] is “inactive”. Besides, the max response in test [4] was -1.34% and -7.61% and -0.958%. For the same molecule, the Potency in test [8] is 150 nM (active) and 237 nM (active).
Consider `COP(=S)(OC)Oc1ccc(Sc2ccc(OP(=S)(OC)OC)cc2)cc1`, for which, in test [1], the Potency was 61.1 µM (active). Also, the activation in test [2] was 9.51%; in test [3], 6.46%. Also, in test [4], the max response was 7.57%.
On to `CCOP(=S)(OCC)O/N=C(\C#N)c1ccccc1`, for which the activation in test [5] is 0.361%; in test [3], 9.33%. Moreover, the max response in test [4] is -3.05%.
Regarding `CN1C[C@H](C(=O)N[C@]2(C)O[C@@]3(O)[C@@H]4CCCN4C(=O)[C@H](Cc4ccccc4)N3C2=O)C[C@@H]2c3cccc4[nH]cc(c34)C[C@H]21`, the Potency in [9] was 0.082 µM (active).
